Measurements: PubChem BioAssay (NCI)
This is part of a sample that, as a whole, favours compounds with a hit. Of some 83,000 tested, about 20% had one in any assay.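 Percent growth is the endpoint: 0 to 100 indicates growth inhibition (40 means 60% inhibition), 0 means no net growth, and negative values indicate cell death.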 A number with no mark means an inactive call. Activity calls are given as the source filed them. The calls were made as follows: active = growth percent below 10; inactive = the rest.

Columns and labels:
Assay in all cases: NCI-60 one-dose screen, 48 h (100 = growth as untreated, 0 = no growth, -100 = all killed)
Settings in all cases: 10 µM unless noted
[1] = test system: HCT-15 colon
[2] = test system: HT29 colon
[3] = test system: SNB-75 CNS
[4] = test system: SNB-19 CNS
[5] = test system: U251 CNS
[6] = test system: PC-3 prostate
[7] = test system: SK-MEL-5 melanoma
[8] = test system: UACC-62 melanoma
[9] = test system: LOX IMVI melanoma
[10] = test system: SK-MEL-28 melanoma
[11] = test system: SK-MEL-2 melanoma
[12] = test system: EKVX NSCLC
[13] = test system: SN12C renal
[14] = test system: UO-31 renal
[15] = test system: TK-10 renal
[16] = test system: CAKI-1 renal
[17] = test system: A498 renal
[18] = test system: CCRF-CEM leukemia
[19] = test system: MOLT-4 leukemia
[20] = test system: ACHN renal

SMILES | growth [1] [%] | growth [2] | growth [3] | growth [4] [%] | growth [5] [%] | growth [6] [%] | growth [7] | growth [8] | growth [9] | growth [10] [%] | growth [11] | growth [12] [%] | growth [13] [%] | growth [14] [%] | growth [15] [%] | growth [16] | growth [17] [%] | growth [18] | growth [19] | growth [20] [%]
COc1cc(C2CC(c3ccc(Cl)cc3)=NN2C=O)ccc1Oc1ccnc2cc(Cl)ccc12 (configuration not stated) | 85.7 | 58% | 7.19% (active) | 72.6 | 72.5 | 66.8 | 51% | 74.6% | 74.2% | 74.4 | 86.7% | 59 | 77.3 | 80.8 | 83 | 58.5% | 62.6 | 68.8% | 62% | 
CC(=O)Nc1c(Br)cc2c(c1Br)Cc1cc(Br)ccc1-2 | 91.7 | 52.8% | 74.3% | 79.4 | 12.8 | 67.8 | 88.2% | 72.2% | 20.7% | 98.3 | 99.6% | 55.3 | 83.1 | 67.3 | 109 | 81.1% |  | 66.4% | 76.9% | 60.8
N/N=C(\C(=N\N)c1ccccc1)c1ccccc1 | 104 | 94.7% | 86.4% | 96.6 | 104 | 88.7 | 101% | 90.2% | 97.3% | 105 | 98.7% | 94 | 88.9 | 73.6 | 98.8 | 99.9% | 76.1 |  | 81.2% | 104
O/N=C1\c2ccccc2-c2ccc(Br)cc21 | 102 | 101% | 107% | 104 | 104 | 101 | 104% | 105% | 105% | 118 | 115% | 88.6 | 101 | 81.6 | 108 | 91.6% |  | 71.8% | 89.2% | 94.2
Cc1ccccc1Nc1n[nH]c(Cc2ccccc2)n1 | 108 | 79.1% | 93.9% | 97.6 | 94.3 | 86.5 | 93.9% | 98.4% | 95.5% | 113 | 83.8% | 103 | 104 | 86 | 90 | 101% | 102 | 97.8% | 70.2% | 
COc1cc(/C=C/c2cc(/C=C/c3ccc(O)c(OC)c3)n(C(=O)c3ccccc3Br)n2)ccc1O | 16.2 | 0.381% (active) | 27.3% | 36.2 | 35.1 | 12.9 | -1.91% (active) | 3.48% (active) | 9.29% (active) | 28.6 | -0.325% (active) | 30.6 | 14.2 | 23.9 | 65 | -34.8% (active) | 56.4 | 3.52% (active) | -6.53% (active) | 
COc1cccc(-c2nc3sccn3c2-c2ccnc(NCCN3CCCN(C)S3(=O)=O)n2)c1 | 68 | 50.6% | 62.5% | 123 | 99.9 | 87.2 | 84.1% | 15.2% | 45.2% | 53 | 97.1% | 103 | 64.7 | 73.4 | 120 | 50.7% | 98.1 | 63.3% | 82.8% | 
CC(=O)CC(c1ccc([N+](=O)[O-])cc1)c1c(O)c2ccccc2oc1=O (configuration not stated) | 110 | 106% | 81.7% | 109 | 104 | 92 | 91.9% | 100% | 101% | 113 | 97% | 108 | 92.2 | 76.7 | 105 | 94.1% | 70.3 |  | 100% | 98.1
